Results filed as inconclusive are left out. Unmarked numbers belong to inactive results. Activity calls are given as the source filed them. The call rests on the fitted dose curve; in most records, active means well fitted inhibition curve with a large enough effect; inconclusive means small, poorly fitted or top-dose-only effect; inactive means no such curve, though single readings can be large or run the other way.
Target: Thyroid hormone receptor beta (Homo sapiens) (UniProt P10828)
Assay: Concentration Response Confirmation Assay for Inhibitors of the Interaction of Thyroid Hormone Receptor and Steroid Receptor Coregulator 2
Details: TRb LBD + Texas Red SRC2 peptide, fluorescence polarization, 5 h; series mostly up to 92.2 µM; activity, negative = inhibition: at the top concentration
Text: NIH Molecular Libraries Probe Production Network [MLPCN] NIH Chemical Genomics Center [NCGC] MLPCN Grant: DK058080 Assay Provider: R. Kip Guy, St. Jude Children's Research Hospital NCGC Assay Overview: Thyroid receptor (TR) regulates many homeostatic processes including basal metabolism, cardiovascular function, body weight, and lipid trafficking. TR modulators are potential therapeutics for obesity and hyperlipidemias but current thyroid analogs have undesirable side effects, particularly cardiac stimulation. To identify inhibitors that specifically prevent the interaction of TR with the steroid receptor coregulator 2 (SRC2), a fluorescence polarization assay was screened. This assay detects interaction of the ligand-binding domain of human TRb with a Texas Red labeled SRC2 peptide, corresponding to a 20 amino acid region of the nuclear receptor interaction domain (Arnold et al., 2006). Small molecule inhibitors that block the interaction of TR and SRC2 are detected by a decrease in fluorescence polarization. This assay is a confirmation assay for AID 1469. Arnold, L. A.; Estebanez-Perpina, E.; Togashi, M.; Shelat, A.; Ocasio, C. A.; McReynolds, A. C.; Nguyen, P.; Baxter, J. D.; Fletterick, R. J.; Webb, P.; Guy, R. K. A high-throughput screening method to identify small molecule inhibitors of thyroid hormone receptor coactivator binding. Sci STKE 2006, p 13.
NCGC Assay Protocol Summary: For screening, 5 uL/well 0.6 uM TRb and 20 nM SRC2 Texas Red in protein buffer (20mM Tris hydrochloride, 100mM NaCl, 10% glycerol, 1mM EDTA, 0.01% NP-40, 1mM DTT, 1uM T3 and 5% DMSO) was dispensed into black solid 1536-well plates (Grenier) using a solenoid-based dispenser. […] The plates were read by an Envision (Perkin Elmer) to detect fluorescence polarization of SRC2 Texas Red (555 nm excitation and 632 nm emission). […] Keywords: NIH Roadmap, MLPCN, MLI, MLSMR, qHTS, NCGC, qHTS, thyroid hormone receptor, steroid receptor coactivator, fluorescence polarization

Sequence of Thyroid hormone receptor beta (Homo sapiens) (P10828 whole entry, looked up): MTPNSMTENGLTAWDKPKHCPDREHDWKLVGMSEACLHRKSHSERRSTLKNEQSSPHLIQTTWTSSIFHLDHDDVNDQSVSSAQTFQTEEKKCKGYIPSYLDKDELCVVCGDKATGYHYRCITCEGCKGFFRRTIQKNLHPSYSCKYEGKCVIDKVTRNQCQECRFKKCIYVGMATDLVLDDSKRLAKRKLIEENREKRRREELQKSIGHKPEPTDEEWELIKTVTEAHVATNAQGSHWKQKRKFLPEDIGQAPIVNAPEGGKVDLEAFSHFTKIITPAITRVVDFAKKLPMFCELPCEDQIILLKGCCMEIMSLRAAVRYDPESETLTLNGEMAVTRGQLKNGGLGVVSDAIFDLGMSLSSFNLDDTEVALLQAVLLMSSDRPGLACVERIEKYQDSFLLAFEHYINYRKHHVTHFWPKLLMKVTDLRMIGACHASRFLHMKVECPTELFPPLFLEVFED

Row | SMILES | activity, negative = inhibition | Potency
1 | CCn1nc(-c2cccs2)nc2c(=O)n(C)c(=O)nc1-2 | -10.7% | 
2 | CN1CC[C@@]2(C)c3cc(O)ccc3N(C)C2O1 (stereo partly drawn) |  | 25.1 µM (active)
3 | COP(=S)(OC)Oc1ccc([N+](=O)[O-])cc1 |  | 25.1 µM (active)

Source: PubChem BioAssay AID1573 (National Center for Advancing Translational Sciences (NCATS), 2009)
